The record followed here is PubChem BioAssay AID504607 (Sanford-Burnham Center for Chemical Genomics, 2011).

The term inhibition denotes the relative decrease from the control value, in per cent.

Among all 6,200 compounds or so, about 4,800 (77%) were called active. So high a share suggests a set chosen from earlier hits. These entries were drawn from the full list. Values without a mark were called inactive.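 How the source made its calls: active means mean inhibition at 8 µM reaching about 37%, which flags the compound as non-specific (limit read from the data); inactive means the rest.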

The nature of the experiment: full-length luciferase signal inhibition, confirmation, counter-screen for Mdm2/MdmX interaction inhibitor project, cell-based, single concentration, SaOS-2 (AID 504607).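 Further: p53-null SaOS-2 cells with luciferase driven by a doxycycline-inducible promoter; compound on cells about two nights before reading with doxycycline added after day one.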 As to conditions: SaOS-2 full-length luciferase counterscreen, luminescence; at 8 µM; stronger effect = higher value.
For the compound `Cc1cccc(-c2oc3ccc(-c4ccc5c(c4)OCO5)cc3c2C#Cc2cncn2C)c1`, the inhibition is 80.9% (active).

Consider `CCOc1cc(/C=C/c2nc3ccccc3c(=O)[nH]2)cc(Br)c1OC`, for which the inhibition is 57.5% (active). For the compound `O=C(Nc1ccncc1)c1c(F)cccc1F`, the inhibition is 38.9% (active). The result for `c1ccc2c(c1)CSc1sccc1C2=C1CCNCC1` reads 44.8% (active); that for `Cc1cccc(CS(=O)(=O)c2ncc(Cl)c(C(=O)Nc3ccc(F)cc3)n2)c1`, 51.2% (active); that for `NC(N)=Nc1nc(-c2ccccc2)c2cc(Cl)ccc2n1`, 53.4% (active). For `COC(=O)C1=C(Nc2ccc(C)cc2)C=C(C)C(C(=O)OC)C1c1ccc(F)cc1` (configuration not stated), the inhibition was 61.3% (active). Take `O=[N+]([O-])c1ccccc1S(=O)(=O)Nc1cccc2cccnc12`: the inhibition is 56.4% (active).

With `Cc1nc2ccccc2nc1N/N=C/c1ccc(O)cc1O`, the inhibition is 46.2% (active). Take `COc1ccc(-c2cc(C(=O)N(C)Cc3ccc(OC)c(OC)c3OC)c3ccccc3n2)cc1OC`: the inhibition was 97.7% (active).

With `O=C1[C@H]2[C@@H](c3ccc(F)cc3)N3C(=O)N(c4ccc(C(F)(F)F)cc4)C(=O)[C@@]3(Cc3ccccc3)[C@H]2C(=O)N1C1CCCCC1`, the inhibition was 48.6% (active). Turning to `Cc1ccc(C(=O)N/C(=C/c2ccc(-c3cccc([N+](=O)[O-])c3)o2)C(=O)NCCCN(C)C)cc1`, the inhibition was 44.1% (active). As for `CC1=C/C(=N\OS(=O)(=O)c2ccccc2)C=CC1=O`, the inhibition is 45.1% (active). In the case of `Cc1ccc2[nH]c(=O)c(CN(CCCN(C)C)C(=O)Nc3cccc(Cl)c3)cc2c1`, the inhibition was 66.6% (active). As for `Cn1cc(/C=C/c2nc3ccccc3c(=O)n2-c2cccc([N+](=O)[O-])c2)c2ccccc21`, the inhibition was 90.7% (active).

For `CC[C@]1(O)CC2CN(CCc3c([nH]c4ccccc34)[C@@](C(=O)OC)(c3cc4c(cc3OC)N(C=O)[C@H]3[C@@](O)(C(=O)OC)[C@H](OC(C)=O)[C@]5(CC)C=CCN6CC[C@]43[C@@H]65)C2)C1` (some centres not stated), the inhibition is 102% (active).

`CC1CN(C(=O)CCC(=O)NCCCN2CCC(Cc3ccccc3)CC2)c2cc(Cl)ccc2O1` (configuration not stated): the inhibition is 40.4% (active). The result for `CN(NC(=O)c1ccccc1)c1nc2ccccc2nc1C(F)(F)F` reads 68.8% (active). Regarding `CCN1C(=O)c2cccc3c(S(=O)(=O)Nc4ccccc4O)ccc1c23`, the inhibition is 76.6% (active).

Take `COc1cccc(-c2sc3ccc(OC)cc3c2-c2ccc(OCCN3CCCCC3)cc2)c1`: the inhibition is 32.7%.

Take `CSc1nc(N(C)NC(=O)c2cccc(C)c2)c2ccccc2n1`: the inhibition was 135% (active).

Consider `O=C(/C=C/Sc1ncn[nH]1)c1ccc(Cl)cc1`, for which the inhibition is 51% (active). As to `Cc1cccc(NS(=O)(=O)c2ccc(-c3cnc(C4CC4)o3)cc2)c1`, the inhibition is 63.9% (active). The result for `Cc1ccc(-n2[nH]c(C)c(/C=N/NC(=O)c3cccc([N+](=O)[O-])c3)c2=O)cc1C` reads 46.2% (active). As for `OC(CNCC1CCCO1)Cn1c2ccc(Br)cc2c2cc(Br)ccc21` (configuration not stated), the inhibition was 52.2% (active).

With `CC(=O)N1CCc2c(sc(NC(=O)CCS(=O)(=O)c3ccccc3)c2C#N)C1`, the inhibition is 57.3% (active). For the compound `Cc1ccc(OCCOCCOc2ccc(Br)cc2/C=N\NC(=O)c2ccncc2)cc1`, the inhibition is 45.5% (active). The result for `COc1ccc(CNC(=O)C[C@H]2C[C@H](C(=O)N3CCOCC3)[C@@]3(CCC4CCCC4)c4[nH]c5ccc(Cl)cc5c4CCN3C2=O)cc1OC` reads 39.6% (active); that for `CSc1nc(-c2ccccc2)nc(C(Cl)Cl)n1`, 49.7% (active).

As for `O=C(CCCN1C(=O)/C(=C\c2ccccc2)SC1=S)Nc1ccccc1O`, the inhibition was 30.3%.

With `Cc1nnc(N/N=C/c2ccccn2)[nH]c1=O`, the inhibition is 20.6%. The result for `O=C(Oc1c(-c2ccco2)oc2ccccc2c1=O)c1cccnc1` reads 90.3% (active); that for `COC(=O)CCNc1ccc2c(c1)OCCO2`, 51.5% (active); that for `FC(F)(F)c1ccc(CN2C[C@@H]3C(c4ccccc4)C4(c5ccccc5)CC3(C4)[C@H]2c2ccccc2)cc1` (some centres not stated), 27.2%. For the compound `COc1ccccc1N1CCN(C(=O)c2cc(=O)c3cc(C)cc(C)c3o2)CC1`, the inhibition was 101% (active).

In the case of `CCOC(=O)CC1C(=O)NCCN1c1nc2c(C)cccn2c(=O)c1/C=C1\SC(=S)N(C(C)CC)C1=O` (configuration not stated), the inhibition is 101% (active). Regarding `COc1ccccc1N(CC(=O)N/N=C(\C)c1ccccc1O)S(=O)(=O)c1ccc(C)cc1`, the inhibition was 37.3% (active). As to `COc1cccc(NC(=O)[C@H](Cc2c[nH]c3ccccc23)NC(=O)[C@@H]2Cc3ccccc3CN2)c1`, the inhibition is 53.2% (active). Next, `CC(C)Cc1nc(Nc2ccc(S(=O)(=O)N3CCCC3)cc2)c2nnn(Cc3ccccc3)c2n1`: 24.1%; `Cc1c(/C=N\NC(=O)c2cc3ccccc3o2)c2ccccc2n1C`: 61.8% (active). Next, `CCN(CC)c1ccc(/C=N/Nc2nc(C)cc(C)n2)c(O)c1`: 38.6% (active).

For `COc1ccc(N=Cc2c(O)[nH]c3ccccc23)cc1OC`, the inhibition was 65.3% (active).

On to `O=[N+]([O-])c1c(NCCO)cc(Sc2nc3ccccc3s2)c2nonc12`, for which the inhibition is 50.4% (active).

Take `COc1ccc2c(c1OC)C(=O)OC2Nc1nc(-c2ccccc2)cs1` (configuration not stated): the inhibition was 51.2% (active).

On to `CCOc1cc(N2CCOCC2)c(OCC)cc1NC(=O)COc1cccc2cccnc12`, for which the inhibition is 39.6% (active). In the case of `CCSc1nsc(NC(=O)Nc2cccc(C(C)=O)c2)n1`, the inhibition was 41% (active). Next, `Clc1cccc(Cl)c1OCCOCCNCc1ccccc1`: 33%; `O=C(Nc1ccc(C(=O)N2CCOCC2)cc1)Nc1cccc(C(F)(F)F)c1`: 49.8% (active); `CC(=O)c1ccc(S(=O)(=O)N2CCN(C(=O)/C=C/c3ccc4ccccc4n3)CC2)cc1`: 46.9% (active).

In the case of `CCOC(=O)c1c(-c2cccc(C)c2)csc1NC(=O)c1c(-c2ccccc2)noc1C`, the inhibition was 52.8% (active). For the compound `Cc1ccc(-c2cn3cc(C)ccc3n2)cc1`, the inhibition is 29%.

As for `Cc1cc2cc3c(cc2nc1SCC(=O)Nc1c(C)cccc1C)CCC3`, the inhibition was 60.3% (active). In the case of `CCOc1cc(C(=O)N2CCc3cc(OC)c(OC)cc3C2)ccc1OC(F)F`, the inhibition is 86.4% (active).

Regarding `O=C(CCNC(=O)c1ccc(Cl)cc1)NC1CCCc2ccccc21` (configuration not stated), the inhibition is 54.4% (active). `Cc1nnnn1/C(=C\c1ccccc1)C(=O)OCC(=O)N1CC2(C)CC1CC(C)(C)C2` (configuration not stated): the inhibition was 53.4% (active). As to `O=C(CCCN1C(=O)/C(=C/c2ccco2)SC1=S)Nc1ccccc1`, the inhibition is 50% (active).

Regarding `O=C1/C(=C/c2ccc(F)cc2)SC(=S)N1CCCC(=O)N1CCCCC1CCO` (configuration not stated), the inhibition is 23.7%.

Take `Cc1ccccc1C(CC(=O)c1cccs1)C(C#N)C#N` (configuration not stated): the inhibition was 45.1% (active). `COc1ccc(CS(=O)/C(Cl)=C(/Cl)C(=O)Nc2ccc(OC)nc2)cc1` (configuration not stated): the inhibition was -0.43%. For `Cc1ccc2occ(/C=N/NC(=O)c3ccccc3C)c(=O)c2c1`, the inhibition was 34.4%. Regarding `Cc1cccc(Nc2nc3c(S(=O)(=O)c4ccccc4)nnn3c3ccccc23)c1C`, the inhibition is 94.3% (active). In the case of `COC(=O)Cc1[nH]n(-c2nc3ccccc3s2)c(=O)c1C(C)=Nc1ccc(OC)cc1`, the inhibition is 26.2%. As for `COc1ccc(-c2cc(C(=O)N(C)CC(=O)Nc3ccccc3Cl)c3ccccc3n2)cc1OC`, the inhibition was 79% (active). Take `COc1cccc2sc(N(CCCN(C)C)C(=O)C(c3ccccc3)c3ccccc3)nc12`: the inhibition is 24.8%. Take `CC[C@H]1CN2CCc3cc(OC)c(OC)cc3[C@@H]2C[C@@H]1C[C@H]1NCCc2cc(OC)c(OC)cc21`: the inhibition was 51.2% (active). Take `CC(C)(C)Nc1nc(-c2ccccn2)nc2ccccc12`: the inhibition is 23.3%. In the case of `Cc1[nH]c(C)c(S(=O)(=O)N2CCN(c3cccc(C(F)(F)F)c3)CC2)c1C(=O)N1CCCCC1`, the inhibition was 54.6% (active).

As for `COc1cccc(/C=N/NC(=O)c2[nH]nc3c2CCc2ccccc2-3)c1O`, the inhibition is 27%.

On to `CC[C@]1(C(=O)OC)[C@H]2C(=O)N(Cc3ccccc3)C(=O)[C@H]2[C@H]2CN=C(SCc3ccc(Cl)cc3)N21`, for which the inhibition is 52.2% (active).

With `COc1ccc(NC(=O)c2cc(-c3cc(OC)c(OC)c(OC)c3)nc3ccccc23)c(OC)c1`, the inhibition was 58.2% (active). Regarding `Cc1cccc(-n2c(C)cc(/C=N\NC(=O)c3cccs3)c2C)c1`, the inhibition is 178% (active). As to `O=C(CCCN1C(=O)/C(=C\c2ccco2)SC1=S)Nc1cccc2ccccc12`, the inhibition was 28.5%. Next, `Cc1ccc2nc(-c3ccc(Br)cc3)cn2c1`: 133% (active). For `COC(=O)c1c(NC(=O)COc2ccc(Cl)cc2Cl)sc2c1CC(C)(C)NC2(C)C`, the inhibition is 3.07%.

With `O=c1oc2ccccc2cc1-c1cn(-c2ccccc2)c(=S)[nH]1`, the inhibition was 38.4% (active). On to `Cc1nnc(NC(=O)Nc2ccc(Cl)c(Cl)c2)s1`, for which the inhibition was 33.4%. Next, `O=C(NC(=S)Nc1ccc2oc(=O)ccc2c1)c1ccc(-c2cccc(Cl)c2Cl)o1`: 68.2% (active); `COc1cccc2sc(N(CCCN(C)C)C(=O)CCS(=O)(=O)c3ccccc3)nc12`: 21.2%. On to `CCOc1ccc(S(=O)(=O)Nc2cccc(C(=O)NCC3(N4CCCCC4)CCCCC3)c2)cc1`, for which the inhibition was 56.1% (active).

For `Cc1ccc2nc(-c3ccncc3)cc(C(=O)Nc3ccc4c(c3)OCCO4)c2c1`, the inhibition was 44.2% (active). With `COc1cccc(CNC(=O)c2nnn(CC(=O)Nc3cc(Cl)ccc3C)c2N)c1`, the inhibition was 47.8% (active).

For the compound `O=C(Nc1nc2ccc([N+](=O)[O-])cc2s1)c1ccc(S(=O)(=O)N2CCCc3ccccc32)cc1`, the inhibition was 20%.

`Cc1c(C(=O)N/N=C/c2ccccc2)[nH]c2c([N+](=O)[O-])cccc12`: the inhibition was 48.3% (active). For the compound `O=C(CCCN1C(=O)/C(=C/c2cccs2)SC1=S)Nc1ccc(O)cc1`, the inhibition is 43% (active). As for `Cc1cc(C(=O)COC(=O)CNC(=O)c2ccc(F)cc2)c(C)n1Cc1ccco1`, the inhibition was 98.9% (active). For the compound `COC(=O)c1sc(-c2ccc(C(C)(C)C)cc2)cc1NC(=O)/C=C/C(=O)O`, the inhibition was 55.9% (active).

As for `N/C(=N\OC(=O)c1ccc2c(c1)OCO2)c1ccc(Br)cc1`, the inhibition was 137% (active).
